# nsP2pro inh = CHIKV nsP2 protease inhibition, primary qHTS; Q8JUX6; FRET peptide cleavage, nsP2pro, fluorescence 1 h; Potency, µM (doses to about 24.9 µM), most hits filed as inhibitors; actives 1.1% (n = 31,000); also: nearly all actives have a fitted effect of over 60% in size
#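 Purified recombinant nsP2pro (150 nM final) in 10 mM Tris-HCl pH 8.0 with 0.01% Tween 20 was preincubated 15 min at room temperature with compound (7 concentrations, up to 25 uM). FRET peptide 2 substrate (2.5 uM final) was then added; fluorescence was read after 1 h.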
# nsP2 cell sec = cell-based CHIKV nsP2 protease inhibition, secondary. shares compounds with nsP2pro inh. cell-based CHIKV nsP2 protease reporter assay. Potency, µM (series often up to 51.1 µM), most hits filed as inhibitors. actives 10% (n = 450). AID 1964100; also: nearly all actives have a fitted effect of over 70% in size
# CHIKV NSP2 FL = selectivity test for CHIKV nsP2 protease inhibitors: full-length NSP2; shares compounds with nsP2pro inh; Full-length CHIKV NSP2 protease enzymatic counterscreen; Potency, µM (series often up to 50.7 µM), most hits filed as inhibitors; actives 39% (n = 410); AID 1964101; also: nearly all actives have a fitted effect of over 65% in size
# Furin counterscr = human furin inhibition, counterscreen for nsP2pro inhibitors; Potency, µM (titrated, usually from 50.6 µM), usual class: inhibitors; actives 6% (n = 410); shares compounds with nsP2pro inh; Recombinant human furin enzymatic counterscreen, fluorogenic substrate
# NS23 peptide cs = blocks CHIKV nsP2 protease cleavage of endogenous NS2/3 peptide | shares compounds with nsP2pro inh | Purified CHIKV nsP2 protease, endogenous NS2/3 peptide cleavage | Potency, µM (titrated, usually from 51 µM), actives largely listed as inhibitors | actives 34% (n = 410) | AID 1964103; also: nearly all actives have a fitted effect of over 55% in size
# Papain cs = inhibits papain in a CHIKV nsP2 protease selectivity counterscreen. purified papain protease activity, enzymatic inhibition. shares compounds with nsP2pro inh. AID 1964104. actives 5% (n = 410). Potency, µM (highest dose often 51 µM), actives largely listed as inhibitors
# nsP2pro conf qHTS = CHIKV nsP2 protease inhibition, confirmatory qHTS | shares compounds with nsP2pro inh | CHIKV nsP2 protease enzymatic activity, qHTS | Potency, µM (series often up to 25.5 µM), usual class: inhibitors | actives 43% (n = 410) | AID 1964105; also: nearly all actives have a fitted effect of over 75% in size
# HCV NS3 4A cs = selectivity counter-screen for CHIKV nsP2 protease inhibitors: HCV NS3/4A. shares compounds with nsP2pro inh. AID 1964106. actives 20% (n = 410). HCV NS3/4A protease biochemical counterscreen. Potency, µM (doses to about 50.9 µM), most hits filed as inhibitors; also: nearly all actives have a fitted effect of over 55% in size
# Numbers stand for hits; – = inactive; ? = inconclusive; · = no result shown. This is one part of a sample in which hits are shown more often than they occur. Calls follow the shape of the full dose curve.
SMILES,nsP2pro inh,others
COCCN1CC2CN(C(=O)CCCc3ccccc3)CC(C1)O2,–,
COc1ccc(NCc2cc3cc4c(cc3n(CC(=O)Nc3ccc(C)cc3C)c2=O)OCO4)cc1,?,nsP2 cell sec=–
Cc1ccc(-c2cc(C(=O)Nc3ccc(-c4noc(=O)[nH]4)cc3)c3ccccc3n2)cc1C,–,
CCN1CCN(c2ncc3c(n2)CCN(Cc2ccc(C)s2)C3)CC1,–,
COc1ccc(-c2noc(CC(=O)O)c2-c2ccc(OC)cc2)cc1,–,
CCOC(=O)c1[nH]c2c(c1C)CCC(c1ccco1)C2 (stereo not drawn),–,
CCCCCC(=O)N[C@@H](CC(C)C)C(=O)N[C@H](C=O)CCC(=O)O,–,
O=C1Nc2ccc(C(=O)c3ccco3)cc2/C1=C/c1cc(Cl)c(O)c(Cl)c1,–,
CC(C)CCC[C@@H](C)[C@H]1CC[C@H]2[C@@H]3CC=C4C[C@@H](O)CC[C@]4(C)[C@@H]3CC[C@]12C,–,
O=C1Cc2cc(S(=O)(=O)N3CCN(c4ccc(CO)cc4)CC3)ccc2N1,–,
CC(=O)c1ccc(NC(=O)OC[C@H]2C[C@@H]3CCN2C[C@@H]3c2cc(C3CCCC3)nc(-c3ccncc3)n2)cc1,–,
O=C(NCCc1nc2ccccc2[nH]1)C1CCCCC1,–,
CNc1nc2c(s1)C(c1ccc(Cl)cc1)CC(=O)N2 (stereo not drawn),3.2µM,nsP2 cell sec=–;CHIKV NSP2 FL=2.9µM;Furin counterscr=–;NS23 peptide cs=8.2µM;Papain cs=–;nsP2pro conf qHTS=5.7µM;HCV NS3 4A cs=–
FC(F)(F)c1cccc(N2CCN(C(=S)Nc3cccnc3)CC2)c1,–,
COc1ccc(CN2COc3ccc4c(oc(=O)c5ccccc54)c3C2)cc1OC,–,
C=CC(=O)Nc1cc(-n2c(=O)ccc3cnc4ccc(-c5ccc(NS(C)(=O)=O)cc5)cc4c32)ccc1C,–,
CCOc1ccccc1NC(=O)Cn1c(=O)n(Cc2ccco2)c(=O)c2cccnc21,–,
O=C(/C=C/c1ccc(O)c(O)c1)O[C@@H]1CC(O)(C(=O)O)C[C@@H](OC(=O)/C=C/c2ccc(O)c(O)c2)C1O (stereo partly drawn),–,
CC(C)COC(=O)N1[C@@H](c2ccco2)[C@@H](CO)C[C@]12CCCCNC2=O,?,nsP2 cell sec=–;CHIKV NSP2 FL=–;Furin counterscr=–;NS23 peptide cs=?;Papain cs=–;nsP2pro conf qHTS=–;HCV NS3 4A cs=?
Cc1c(C(=O)OCC2CCCCO2)[nH]c2c1C(=O)CC(c1ccco1)C2 (stereo not drawn),7.9µM,nsP2 cell sec=15µM;CHIKV NSP2 FL=–;Furin counterscr=?;NS23 peptide cs=–;Papain cs=–;nsP2pro conf qHTS=–;HCV NS3 4A cs=–
Oc1cccc(-c2c3nc(c(-c4cccc(O)c4)c4ccc([nH]4)c(-c4cccc(O)c4)c4nc(c(-c5cccc(O)c5)c5ccc2[nH]5)CC4)C=C3)c1,?,nsP2 cell sec=–;CHIKV NSP2 FL=18µM;Furin counterscr=–;NS23 peptide cs=18µM;Papain cs=?;nsP2pro conf qHTS=14µM;HCV NS3 4A cs=–
CCOc1ccc(/C=C/C(=O)Nc2sc3c(c2C(=O)OC)C(C(=O)OC)CC3)cc1 (stereo not drawn),2.8µM,nsP2 cell sec=–;CHIKV NSP2 FL=?;Furin counterscr=–;NS23 peptide cs=4.7µM;Papain cs=–;nsP2pro conf qHTS=3.7µM;HCV NS3 4A cs=–
CCCNC(=O)N[C@@H]1CCC[C@@H](C(=O)N(CC)CC)CC(=O)N(C)C1,5.62µM,nsP2 cell sec=–;CHIKV NSP2 FL=23.7µM;Furin counterscr=?;NS23 peptide cs=16.8µM;Papain cs=–;nsP2pro conf qHTS=8.19µM;HCV NS3 4A cs=?
O=C(Nc1ccc(F)c(C(F)(F)F)c1)Nc1nnc(-c2cccnc2)s1,–,
CC(c1cccs1)N(C)Cc1ccc(C(F)(F)F)cc1 (stereo not drawn),–,
SMILES,nsP2pro inh,others
C[C@@H]1CC[C@]2(C)C3(C)CC[C@@]2(OC3=O)[C@@]12C[C@H](c1ccoc1)OC2=O,2.4µM,nsP2 cell sec=–;CHIKV NSP2 FL=7.2µM;Furin counterscr=–;NS23 peptide cs=?;Papain cs=–;nsP2pro conf qHTS=2.2µM;HCV NS3 4A cs=1.8µM
Cc1cc(C(=O)N2CCC(OCCOc3ccc(F)cc3)CC2)nn1C,–,
C=Cc1cc2oc(-c3ccc(O)c(F)c3)nc2cc1O,–,
Cc1cc(C)nc(NC(=S)N2CCN(c3nnc(C(F)(F)F)s3)CC2)c1,–,
C#CCCC(=O)Nc1sc2c(c1-c1nc3ccccc3s1)CCNC2,–,
O=C(O)[C@H]1OC(O)[C@H](O)[C@@H](O)[C@@H]1O (stereo partly drawn),–,
CCN(CC)C(=O)[C@]1(c2ccccc2)C[C@H]1CN,–,
CCC(CC)C(=O)NCCc1nc2ccccc2n1CCOc1ccc(C)cc1,–,
COc1ccc(S(=O)(=O)Nc2ccc(C)n(CC(=O)O)c2=O)cc1,–,
COCCNC(=O)C1CCC(=O)N1C1CCNCC1 (stereo not drawn),–,
c1csc(CNc2ncnc3ccc(-c4ccc5c(c4)OCO5)cc23)n1,–,
Fc1cc(Nc2nc(-c3ccncc3)nc3ccccc23)ccc1OC(F)(F)F,–,
CC(C)C[C@H](NC(=O)CNC(=O)c1cc(Cl)ccc1Cl)B1OC(=O)C(CC(=O)O)(CC(=O)O)O1,–,
CCN1CCN(c2ncc3c(n2)CCN(Cc2cc(F)cc(F)c2)C3)CC1,–,
CCCC(=O)O[C@]1(C(=O)COC(C)=O)CC[C@H]2C3C[C@H](F)C4=CC(=O)C=C[C@]4(C)[C@@]3(F)[C@@H](O)C[C@@]21C (stereo partly drawn),–,
Nc1nc2c(s1)CCN(Cc1ccc(Cl)cc1)CC2,8.8µM,nsP2 cell sec=–;CHIKV NSP2 FL=–;Furin counterscr=–;NS23 peptide cs=–;Papain cs=–;nsP2pro conf qHTS=?;HCV NS3 4A cs=–
O=C(Nc1cccnc1)c1ccco1,–,
CN1CCN(C2=Nc3ccccc3Nc3ccc(Cl)cc32)CC1,–,
CC1CCC2(C(=O)O)CCC3(C)C(=CCC4C5(C)CCC(O)C(C)(C)C5CCC43C)C2C1C (stereo not drawn),–,
Cc1cc(C(=O)NC2CCCC2)c2c(C3CCNC3)noc2n1 (stereo not drawn),–,
NCc1ccc(Oc2ccccc2)cc1,–,
COc1ccccc1CNC(=O)C[C@@H]1[C@H](O)CCC2[C@](C)(CO)[C@H](OC(=O)NC(C)C)CC[C@]21C (stereo partly drawn),–,
CCC(C)/C=C(C)/C=C/C1=CC2=C(Cl)C(=O)C(C)(OC(C)=O)C(=O)C2=CN1C(CCC(=O)O)C(=O)O (stereo not drawn),–,
Cc1ccc(N2CCC(CNc3nc(-c4ccccc4C(C)C)ncc3C)CC2)cn1,–,
O=C(Nc1ccc(N2CCOCC2)c(Cl)c1)c1ccc(Br)o1,?,nsP2 cell sec=18µM;CHIKV NSP2 FL=–;Furin counterscr=–;NS23 peptide cs=–;Papain cs=–;nsP2pro conf qHTS=–;HCV NS3 4A cs=–
CC(=O)N[C@@H]1[C@@H](O)[C@H](O)[C@@H](CO)O[C@H]1O,–,
